# The whole screen tested about 69,000 compounds, of which about 420 (0.61%) showed an effect of 50% or more. Only a selection was taken, and strong results are over-represented in it overall.
# Molecular target: T1, Histidine--tRNA ligase (Leishmania infantum) (UniProt A4I591)
# T1 sequence (whole entry): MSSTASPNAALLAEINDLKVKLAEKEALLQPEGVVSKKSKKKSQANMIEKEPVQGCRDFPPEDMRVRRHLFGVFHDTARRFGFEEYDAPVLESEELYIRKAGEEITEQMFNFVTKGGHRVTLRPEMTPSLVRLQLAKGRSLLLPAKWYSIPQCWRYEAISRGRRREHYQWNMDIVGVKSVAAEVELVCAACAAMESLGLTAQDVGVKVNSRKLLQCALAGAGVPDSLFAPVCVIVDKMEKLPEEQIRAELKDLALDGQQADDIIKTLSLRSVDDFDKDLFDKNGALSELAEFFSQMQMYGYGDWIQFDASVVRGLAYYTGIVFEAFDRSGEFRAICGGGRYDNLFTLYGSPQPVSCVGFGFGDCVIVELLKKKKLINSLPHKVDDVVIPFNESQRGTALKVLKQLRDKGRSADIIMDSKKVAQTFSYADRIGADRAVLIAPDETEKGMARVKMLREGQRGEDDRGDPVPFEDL
# Test: Leishmania infantum Histidine tRNA synthetase (LdHisRS)
# Format: functional
# Design: scale not given: in the data most compounds retested in dose-response had high values
# Conditions: 30 µM
row,SMILES,Percent Effect [%]
1,Cc1ccc(N(C)C2CCN(C(=O)CCc3ccco3)CC2)nn1,58.5
2,CCS(=O)(=O)N1C[C@H]2C[C@H](C(=O)N(C)C)[C@@H](C1)O2,6.57
3,CC(C)NC(=O)c1sc2ccccc2c1[C@H]1CC[C@H](CN)CC1,8.45
4,Cn1ccc(NC(=O)Cc2cccc(F)c2)n1,15.4
5,Cc1ccc(N2CCC3(CC2)COCCN(c2nccs2)C3)nn1,58.5
6,COc1ccccc1N1CCN(c2nc(N)nc3[nH]cnc23)CC1,21.7
7,Cc1ccc(S(=O)(=O)Nc2ccc(-n3nnn(C)c3=O)cc2)cc1,12.2
8,O=S(=O)(N1CCCC1)N1C[C@@H](c2cccc(F)c2)[C@@H]2NCCCCC[C@H]21,-7.37
9,COC[C@@H]1CC[C@H]2[C@H](CCN2S(=O)(=O)c2ccc(C)cc2)O1,2.65
10,O=C(Cc1ccncc1)N1C[C@@H]2CC[C@H](C1)N(Cc1ccccc1)C2=O,6.56
11,COc1cccc(CN2CCN(CC(C)C)C(=O)C2C)c1O (centres undefined),98.9
12,COc1ccc(NCc2ccccc2N2CCN(C(C)=O)CC2)cn1,24.7
13,O=C(c1ccc2[nH]ccc2c1)N1CCn2cnc(COCC3CC3)c2C1,61.2
14,COc1cccc(N2CCN(Cc3cccc(CCN)c3)CC2=O)c1,60.7
15,Cc1nc(C)n(CC2CCCN2Cc2nc(C)c3ccccc3n2)n1 (centres undefined),56.5
16,COC[C@]12COC[C@H]1CN(S(=O)(=O)c1cccnc1)C2,14
17,Cn1cc(CNc2cnn(CCO)c2)c(-c2ccncc2)n1,21.9
18,Cc1cc2nc(SCC(=O)N3CCCC3)n(-c3ccccc3)c(=O)c2[nH]1,51.4
19,O=C(c1cccnc1)N1C[C@@H]2CC[C@H](C1)N(Cc1ccc(F)cc1Cl)C2,7.2
20,O=C(NCc1cccnc1)[C@H]1CC[C@@H]2[C@@H](CCN2c2ncccn2)O1,7
21,CC(C)c1ncc2c(n1)CN(Cc1nnc(Cc3ccccc3)o1)CC2,33
22,CC(C)(C)C(=O)N1CCC(COCc2ccccc2)C1 (centres undefined),8
23,O=C(N[C@H]1CCCC[C@@H]1O)c1ccc2nc(-c3ccccc3)[nH]c2c1,3.96
24,Cc1nc(CN2CCO[C@H]3CN(C(=O)c4cccn4C)C[C@H]32)cs1,10.5
25,Cc1ccccc1N1CCN(c2nc(N(C)C)nc3c2CCNC3)CC1,58.6
26,O=C(C1CCCCC1)N1C[C@@H]2CCN(c3cnccn3)C[C@@H]2C1,46.8
27,O=C(c1ccco1)N1CC[C@H]2[C@H]1CCN2S(=O)(=O)C1CC1,5.26

row,SMILES,Percent Effect [%]
1,Cn1cc(C(=O)N[C@H]2CN(Cc3nccs3)[C@@H]3CCCO[C@H]23)cn1,28.6
2,Cc1ccc(NC(=O)Nc2c(O)oc3ccccc3c2=O)cc1,6.17
3,Cc1ccncc1C(=O)N1C[C@H]2CN(CC3CCC3)C[C@@]2(C(=O)O)C1,-1.64
4,CN(C)S(=O)(=O)N1CC[C@]2(O)CCN(CCCc3cccnc3)C[C@@H]2C1,18.4
5,COc1ccc(C(NCc2cccc(C#N)c2)C2CC2)cc1 (centres undefined),3.8
6,CN(CCCOc1ccccc1Cl)C(=O)CN1C[C@@H]2CC[C@H](CC1=O)N2,17.7
7,O=C1NCCN1C1CCCN(Cc2coc(-c3ccc(F)cc3)n2)C1 (centres undefined),24.6
8,O=C1[C@H]2CC[C@H](CN(Cc3ccccc3OC(F)F)C2)N1CC1CC1,28.9
9,Cn1cc(NC(=O)N2CCCC2c2ccccn2)ccc1=O (centres undefined),108
10,COCC(=O)N1CCC(C)(c2cc(O)[nH]n2)CC1,17.1
11,CN(CCOCC1CC1)C(=O)Cn1cccc(C(F)(F)F)c1=O,15.4
12,Cc1cccc(CN2C[C@@H]3COC[C@]3(CNC(=O)C3CCC3)C2)c1,17.8
13,CCOCC(O)CNc1cncc(Br)c1 (centres undefined),46.6
14,N#Cc1ccc(OC[C@]23COC[C@H]2CN(c2ncccn2)C3)nc1,5.56
15,COc1ccc(C2CC(=O)Nc3c2cnn3C)cc1 (centres undefined),1.91
16,Cc1occc1C(=O)N1C[C@@H]2[C@@H](C1)OCC(=O)N2Cc1cccnc1,11.5
17,O=C1[C@@H]2CN(c3ncccc3Cl)C[C@]2(C(=O)O)CN1CC1CC1,3.28
18,c1cncc(NCCCNC2CCSC2)c1 (centres undefined),28.6
19,CN(C)CCn1c(=O)oc2ccc(NC(=O)N3CCCCCC3)cc21,59.8
20,CCc1ccccc1OCCN1CC[C@@]2(O)CCNC[C@H]2C1,15.8
21,CC(C)OCCCNC(=O)[C@@]12CNC[C@@H]1CN(S(C)(=O)=O)C2,-3.23
22,CCC1=NOC(CNCc2cnc(-c3ccccc3C)s2)C1 (centres undefined),61.7
23,CC(C)NC(=O)[C@@H]1CCO[C@@H]2CCN(c3ncccn3)C[C@@H]21,11.1
24,CC(C)c1n[nH]c(C(=O)Nc2ccccn2)c1Br,0
25,COc1cccc2c1ccn2CC(=O)N1CCCC(C(=O)O)C1 (centres undefined),7.89
26,O=C1CC[C@H]2CN(C3CCOCC3)CC[C@H]2N1CCC1=CCCCC1,15.6
27,Cn1ccnc1CN1CCCC(Cc2ccnc3ccncc23)CC1 (centres undefined),43.3
